Screening data from PubChem BioAssay.
The list is not random: actives were taken first. Their share in the collection is about 1.4%.
TSG101-PTAP inh: qHTS Assay for Iinhibitors of HIV-1 Budding by Blocking the Interaction of PTAP/TSG101; Tumor susceptibility gene 101 protein (Homo sapiens), Q99816; Fluorescence polarization, FITC-PTAP peptide / Tsg101 binding; Potency, µM (highest dose often 115 µM), actives largely listed as inhibitors; 340,000 tested, under 10 active; AID 493005, 2010; active = well fitted inhibition curve with a large enough effect in the main read-out, with a control signal flat, not every such curve was filed as active; inconclusive = small, poorly fitted or top-dose-only effect, or effect the other way, or a change in a side signal; inactive = no such curve, though single readings can be large or run the other way
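Tsg101 binding domain (10 uM final) was mixed with compound and a FITC-labeled PTAP peptide (50 nM final) in HEPES pH 7.5 buffer with NaCl, Tween 20, EDTA and TCEP; fluorescence polarization was read after 20 min at r.t.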
Vif-APOBEC3F blk: qHTS for Inhibitors of Vif-A3F Interactions: qHTS; 390,000 compounds, 0.2% hits; AID 602313, 2012; HeLa A3F-eYFP + Vif (tagged APOBEC3F with the HIV-1 protein that degrades it), YFP fluorescence increase; Potency, µM (top dose mostly 46.1 µM); also: nearly all actives have a fitted effect of over 65% in size
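Fluorescence increase (Ex 488/Em 500-530) after overnight compound treatment at 37 deg C flags inhibition of Vif-driven A3F-eYFP loss in stable HeLa A3F-eYFP/Vif cells seeded overnight beforehand.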
Akt phos inh: HTS Assay for Inhibitors of Akt Phophorylation: Primary Screen; Neuro2A IGF-stimulated pAkt S473 HTRF, 20 min; hits give low values; activity change, % for hits at 50 µM; 360,000 compounds, 0.32% hits; AID 651550, 2012; in the data active = activity change below about -80%; inconclusive = mostly about -51% to -80%
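Single-point screen (50 µM final compound) in Neuro2A cells stimulated 20 min with 6 nM IGF at 37 deg C. After lysis, Ser473-phosphorylated Akt read by HTRF (ex 330 nm, em 615/665 nm) as the 665/615 ratio.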
12-LOX inh: Primary qHTS assay for inhibitors of human arachidonate 12S-lipoxygenase (ALOX12): Round 2 | Polyunsaturated fatty acid lipoxygenase ALOX12 (Homo sapiens), P18054 | purified 12hLO, xylenol orange hydroperoxide absorbance | Potency, µM (series often up to 108 µM), most hits filed as inhibitors | 580,000 compounds, 1.1% hits | AID 1671190, 2021
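Purified human 12hLO (150 nM final) in 25 mM Hepes, 0.01% Triton X-100, pH 7.0 was preincubated 15 min at room temperature with compound. Then 40 uM arachidonic acid was added, 30 min. Hydroperoxide was read by Fe-XO absorbance ratio 573/405 nm.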
Vif-A3G inh: qHTS for Inhibitors of Vif-A3G Interactions: qHTS; AID 602310, 2012; DNA dC->dU-editing enzyme APOBEC-3G (Homo sapiens), Q9HC16; HeLa A3G-eYFP + Vif (tagged APOBEC3G with the HIV-1 protein that degrades it), YFP fluorescence, overnight; Potency, µM (titrated, usually from 46.1 µM), most hits filed as inhibitors; 410,000 compounds, 0.076% hits; also: nearly all actives have a fitted effect of over 60% in size
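HeLa cells stably expressing Vif and C-terminally eYFP-tagged A3G, seeded overnight at 37 deg C, then exposed to compound by pintool overnight at 37 deg C. Rise in yellow fluorescence (Ex 488/Em 500-530, Acumen) marks blocked Vif-driven A3G degradation.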
S-ASM inh: Inhibitors of Secretory Acid Sphingomyelinase (S-ASM): qHTS; 340,000 compounds, 0.006% hits; Potency, µM (series often up to 57.5 µM), hits mostly inhibitors; placental ASM, HMU-PC fluorogenic substrate, 60 min; Sphingomyelin phosphodiesterase (Homo sapiens), P17405
Target sequence (P17405 47-631 limits assumed): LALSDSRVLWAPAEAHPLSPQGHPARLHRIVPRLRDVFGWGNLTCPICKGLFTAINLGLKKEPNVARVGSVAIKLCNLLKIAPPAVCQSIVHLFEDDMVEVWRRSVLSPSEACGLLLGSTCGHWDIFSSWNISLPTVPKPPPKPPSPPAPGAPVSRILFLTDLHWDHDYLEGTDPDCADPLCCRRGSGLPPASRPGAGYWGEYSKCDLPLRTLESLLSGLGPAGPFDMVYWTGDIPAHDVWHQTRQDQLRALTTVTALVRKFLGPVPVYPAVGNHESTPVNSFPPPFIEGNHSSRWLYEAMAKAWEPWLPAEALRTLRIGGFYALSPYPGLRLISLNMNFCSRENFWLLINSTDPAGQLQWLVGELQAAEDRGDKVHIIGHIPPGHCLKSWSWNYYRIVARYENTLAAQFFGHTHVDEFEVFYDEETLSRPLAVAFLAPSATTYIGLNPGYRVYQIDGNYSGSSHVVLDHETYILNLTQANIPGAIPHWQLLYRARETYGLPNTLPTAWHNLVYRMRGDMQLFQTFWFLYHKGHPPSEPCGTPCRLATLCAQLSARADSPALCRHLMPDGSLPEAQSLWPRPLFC
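HMU-PC0 cleavage (9 uM final) by human placental ASM, 60 min at 37 °C following 10 min compound exposure at RT; stopped at pH 10, fluorescence Ex 386/Em 447 nm.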
Numbers stand for hits; n = inactive; u = inconclusive; x = not tested or not shown; ! = not confirmed by another sample. Unless noted, calls follow the shape of the dose curve; as a rule, active = well fitted curve in the direction sought with a large enough effect; inconclusive = small, poorly fitted or top-dose-only effect, or another doubt; inactive = no such curve, though single readings can be large; an effect the other way counts as inactive or inconclusive.

SMILES	TSG101-PTAP inh	Vif-APOBEC3F blk	Akt phos inh	12-LOX inh	Vif-A3G inh	S-ASM inh
COc1ccc2[nH]c(C)c(CCNCc3ccc(F)cc3F)c2c1	x	x	x	1µM	x	x
CC[C@H]1CN2CC[C@H]1C[C@@H]2CNCc1ccc(SC)cc1	x	x	x	n	x	x
COc1ccc(N2C(=O)NC(=O)/C(=C\c3cn(C)c4ccccc34)C2=O)cc1	u	22µM	n	x	n	n
Nc1ccc2c(c1)Cc1cc([N+](=O)[O-])ccc1-2	n	11µM	n	n	u	n
NCCc1cccc(N)n1	x	x	x	n	x	x
Cc1ccc(-c2nc(N3CCOCC3)s[n+]2-c2ccccc2)cc1	n	n	n	20µM	n	n
O=C(COC(=O)C(O)(c1ccccc1)c1ccccc1)c1c[nH]c2ccccc12	x	x	x	n	x	x
O=C1NC[C@H]2CN(Cc3ccccc3)CCN12	x	x	x	n	x	x
CN(C)c1nc(-c2ccccc2)[n+](C)s1	n	n	n	u	n	n
CN(C)c1ccc(C=Cc2ccnc3c(O)cccc23)cc1	x	u	n	11µM	n	x
COc1ccc(N2C(=O)/C(=C/c3cccs3)C(=O)NC2=S)cc1	n	n	n	28µM	n	n
COc1cc2c(cc1OCc1ccccc1)N(C(=O)c1cccc(N(C)C)c1)CC21CCN(C)CC1	x	x	x	n	x	x
N#Cc1cccc(NC(=O)Nc2ccc3n(c2=O)C[C@H]2C[C@@H]3CN(C3CCOCC3)C2)c1	x	x	x	16µM	x	x
COc1ccccc1/C=C1\C(=O)NC(=S)N(c2ccccc2)C1=O	n	n	n	u	n	n
CCCNC(=O)OC[C@H]1C[C@@H]2CCN1C[C@@H]2c1cc(C(CC)CC)nc(-c2ccncc2)n1	x	x	x	n	x	x
O=C1NC(=O)[C@]2(Cc3ccccc3N3CCN(c4ccccc4)CC32)C(=O)N1Cc1ccccc1 (some centres undefined)	n	n	n	16µM	n	n
CC(=O)c1ccc2c(c1)C1C(Cl)C(Sc3ccccc3[N+](=O)[O-])CC1C(C(=O)O)N2 (centres undefined)	n	n	n	11µM	n	n
CCCCc1ccc2[nH]cc(CCN)c2c1	n	n	n	n	n	n
CC(C)c1ccc(N2C(=O)NC(=O)/C(=C\C=C\c3ccco3)C2=O)cc1	n	u	n	10µM	u	n
O=C(O)c1cccc2c1NC(C(=O)O)C1CC(Sc3ccccc3[N+](=O)[O-])C(Cl)C21 (centres undefined)	n	n	n	3.2µM	n	n
O=C(CNC12CC3CC(CC(C3)C1)C2)c1ccc(Cl)cc1	x	x	x	n	x	x
COC(=O)C1=Nc2ccccc2/C1=C\c1c(O)n(-c2ccc(Br)cc2)c(=O)[nH]c1=O	n	n	n	35µM	n	n
CCN(CC)c1ccc(N=Cc2c(O)n(Cc3ccccc3)c(=O)[nH]c2=O)cc1	u	7.9µM!	n	n	u	n
ClCCN(CCCl)c1ccc(C=NNc2ncccn2)cc1	n	n	n	n	n	n
Cc1nc(-c2ccccc2)cc([C@H]2CN3CC[C@H]2C[C@@H]3CN(Cc2ccco2)Cc2ccco2)n1	x	x	x	n	x	x
SMILES	TSG101-PTAP inh	Vif-APOBEC3F blk	Akt phos inh	12-LOX inh	Vif-A3G inh	S-ASM inh
O=C1NC(=S)NC(=O)C1C/C=C/c1ccccc1	n	n	n	4µM	n	n
Cc1[nH]c2ccc(OC(F)(F)F)cc2c1CCNCc1cccc([N+](=O)[O-])c1	n	n	n	u	n	n
Cc1ccc(NC(=O)c2cn(C)c3ccccc23)c2cccnc12	x	x	x	n	x	x
COc1ccc2c(c1)C1(CCN(C(=O)NC3CCCCC3)C1)C(=O)N2 (centres undefined)	x	x	x	n	x	x
Oc1cc2c(cc1O)[C@H]1c3ccccc3CN[C@@H]1CC2	x	x	x	x	n	x
COc1ccc(N2C(=O)NC(=O)/C(=C\c3ccc([N+](=O)[O-])s3)C2=O)cc1	n	u	n	45µM	n	n
COC(=O)C1=Nc2ccccc2/C1=C\c1c(O)n(-c2ccc(OC)cc2)c(=O)[nH]c1=O	n	n	n	u	n	n
ClCCN(CCCl)c1ccc(C=Cc2ccncn2)cc1	n	22µM	n	n	n	n
CC1CCC(=O)O1 (centres undefined)	x	x	x	n	x	x
O=C1NC(=O)N(CCc2ccc(F)cc2)C(=O)/C1=C/c1cccs1	n	u	n	u	n	n
COc1ccc2c(c1)C1(CCN(C(=O)c3ccccc3Br)C1)C(=O)N2 (centres undefined)	x	x	x	32µM	x	x
CCC(CC)c1cc([C@H]2CN3CC[C@H]2C[C@@H]3COC(=O)Nc2ccc(C(C)(C)C)cc2)nc(-c2ccncc2)n1	x	x	x	50µM	x	x
COc1ccc(N2C(=O)/C(=C/C=C/c3ccccc3[N+](=O)[O-])C(=O)NC2=S)cc1	n	u	n	11µM	n	n
CN1CC2(CCN(c3nccc(N)n3)CC2)CC1C(=O)O (centres undefined)	x	x	x	n	x	x
C[CH2][Hg][S]c1ccccc1C(=O)O	n	n	n	5.6µM	n	n
O=[N+]([O-])c1ccc2c(c1)Cc1cc(O)ccc1-2	n	n	n	u	n	n
C=CCN1C(=O)/C(=C/c2cccs2)C(=O)NC1=S	n	n	n	45µM	n	n
CNCC/C=C\c1cccnc1	x	x	x	25µM	x	x
CCOc1cccc(CNCCc2c(C)[nH]c3ccc(OC(F)(F)F)cc23)c1O	n	n	n	40µM	n	n
O=C1NC(=S)NC(=O)C1Cc1ccccc1	n	n	n	28µM	n	n
O=C1NC(=O)N(c2ccc3c(c2)OCO3)C(=O)/C1=C/c1ccc(N2CCCCC2)o1	u	22µM	n	n	u	n
CC(O)C1C=CC=CC(=O)OC2CC3OC4C5OC5(C)CCC4(COC(=O)C4OC4(C)C(O)CO1)C2(C)C31CO1 (centres undefined)	n	n	n	32µM	n	n
COc1cc(C)cc2oc(=O)c(CC(=O)N3CCN(CCc4ccccn4)CC3)c(C)c12	x	x	x	n	x	x
CCCCc1ccc2[nH]c(C)c(CCN)c2c1	x	x	x	3.2µM	x	x
CN1C(=O)C(=Cc2ccc(N3CCCCC3)o2)C(=O)N(C)C1=S	n	4µM	n	n	u	n
CCOC(=O)CC(SP(=S)(OC)OC)C(=O)OCC (centres undefined)	x	x	x	23µM!	x	x
Cc1cc(C(=O)N2[C@H]3CC[C@@H]2c2cnc(-c4ccc(F)cc4)nc2C3)n[nH]1	x	x	x	n	x	x
COC(=O)c1c(C)n(Cc2ccccc2)c2ccc(O)cc12	n	n	n	16µM!	n	n
